Inconclusive results are not listed. Activity calls are given as the source filed them. How the source made its calls: active means hit-call score of the fitted dose curve at least 0.9, where 1 is the maximum; inconclusive means response in the unintended direction; inactive means score below 0.9.

The nature of this experiment: CCTE_Mundy_HCI_iCellGABA_NOG_NeuriteLength: CCTE's Neurite Outgrowth Assay in iCellGABA cells for Neurite Length, Mundy Lab. Here is the method:
CCTE_Mundy_HCI_iCellGABA_NOG is a multiplexed, cell-based-readout assay that uses iCell GABANeurons from FUJIFILM Cellular Dynamics, Inc. (FCDI), human GABAergic enriched neurons derived from induced pluripotent stem (iPS) cells, with measurements taken at 50.33 hours after chemical dosing in a microplate: 96-well plate.CCTE_Mundy_HCI_iCellGABA_NOG_NeuriteLength is one of four components of the CCTE_Mundy_HCI_iCellGABA_NOG assay. It measures neurite outgrowth related to neurite length using High Content Imaging of fluorescently labelled markers.Data from the assay component CCTE_Mundy_HCI_iCellGABA_NOG_NeuriteLength was analyzed at the endpoint CCTE_Mundy_HCI_iCellGABA_NOG_NeuriteLength in the positive analysis fitting direction relative to DMSO as the negative control and baseline of activity. Using a type of morphology reporter, loss-of-signal activity can be used to understand developmental effects.
Exposure starts 2 hours post-plating by adding 10 ul of the working solution to 90 ul of media in the wells for a 1/10 dilution. Forty-eight hours after chemical treatment cells are fixed by direct addition of 100 ul of warm (37C) Dulbecco's phosphate buffered saline (DPBS) fixative solution containing 8% paraformaldehyde, 8% sucrose, and 0.1% of 3 mg/ml Hoechst 33342 into each well. Primary antibodies are prepared by dilution in Immunocytochemical Staining Buffer (ISB), 10X Dulbecco's PBS, 0.1% Saponin, 5% Bovine Serum Albumin, 0.5% NaN3 (Sodium Azide) and betaIII-tubulin (rabbit anti-betaIII-tubulin, 1:800) followed by Alexa Fluor-488 secondary (1:500) to label neuronal cell bodies and neurites. A Cellomics ArrayScan VTi HCS Reader is used for automated image acquisition and analysis of neurite outgrowth.
`CCOP(=S)(OCC)SCSCC`: the result was inactive. The term AC50 denotes the concentration at which the activity in the assay is half-maximal. Take `CCOP(=S)(OCC)Oc1ccc2c(C)c(Cl)c(=O)oc2c1`: the AC50 was 58 µM (active). Take `CCOP(=S)(OCC)Oc1nc(Cl)c(Cl)cc1Cl`: the concentration at half-maximal activity (AC50) is 24.3 µM (active).

Consider `COP(=S)(OC)SCN1C(=O)c2ccccc2C1=O`, for which the half-maximal activity concentration (AC50) was 67.2 µM (active). As to `CCOC(=O)CC(SP(=O)(OC)OC)C(=O)OCC` (stereo unspecified), the call was inactive. `CCCCSP(=O)(SCCCC)SCCCC`: the outcome was inactive. The same measure, in the same setting: then `CNC(=O)CSP(=O)(OC)OC`, with “inactive”.

In the case of `CCOP(=S)(OCC)OC(Cl)C(Cl)(Cl)Cl` (stereo unspecified), the AC50 is 29.9 µM (active). Same read-out and setting: for `CCN(CC)c1nc(C)cc(OP(=S)(OC)OC)n1` the value was 78.8 µM (active). Regarding `COP(=O)(OC)O/C(C)=C/C(=O)N(C)C`, the result was inactive. On the same count and under the same terms, then `CCCSP(=O)(OCC)SCCC`, with “inactive”.

Regarding `CCOC(=O)CC(SP(=S)(OC)OC)C(=O)OCC` (stereo unspecified), the AC50 was 78.6 µM (active).

Turning to `COP(=O)(OC)OC(Br)C(Cl)(Cl)Br` (stereo unspecified), the AC50 was 11.6 µM (active).

Regarding `CCOP(=S)(Oc1cnc(C(C)(C)C)nc1)OC(C)C` (stereo unspecified), the call was inactive. The same measure, in the same setting: for `CCOP(=S)(OCC)SCSC(C)(C)C` the value was “inactive”; for `CNC(=O)CSP(=S)(OC)OC`, “inactive”. The same measure, in the same setting: then `CCCSP(=O)(OCC)Oc1ccc(Br)cc1Cl` (stereo unspecified), with “inactive”. On the same count and under the same terms, then `COP(=O)(OC)OC=C(Cl)Cl`, with “inactive”. On to `COP(=O)(OC)O/C(=C\Cl)c1cc(Cl)c(Cl)cc1Cl`, for which the AC50 was 60.7 µM (active). With `CCOP(=O)(SC(C)CC)N1CCSC1=O` (stereo unspecified), the molecule was called inactive. With `COP(=O)(OC)C(O)C(Cl)(Cl)Cl` (stereo unspecified), the half-maximal activity concentration (AC50) is 50 µM (active).

Values taken from PubChem BioAssay AID2284382 (EPA ToxCast).
